Data: PubChem BioAssay (NCI)
This is part of a sample that, as a whole, favours compounds with a hit. Of some 83,000 tested, about 20% had one in any assay.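 48-hour exposure, single concentration, 96-well plates; percent growth endpoint where 0 means no net growth. Active: below 10.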 The source made the active and inactive calls.

What follows are molecules tested on MDA-MB-468 breast (assay: NCI-60 one-dose screen, 48 h (100 = growth as untreated, 0 = no growth, -100 = all killed)). Conditions: 10 µM unless noted.

| SMILES | growth |
| --- | --- |
| COc1ccc(C(=O)C(Br)C(Br)C(=O)O)cc1 (stereo not given) | 93% (inactive) |
| Cc1cccc(NC(=O)c2sc3nc4c(cc3c2N)CCCC4)c1C | 19.3% (inactive) |
| NC(N)=N/N=C/c1cccc(Br)c1 | 87% (inactive) |
| Nc1nccc2c1ccn2-c1cccc(NC(=O)c2ccc(N3CCOCC3)c(C(F)(F)F)c2)c1 | -14.2% (active) |
| COc1ccc(NCc2cn(-c3ccc(C(=O)O)cc3)nc2-c2cc(C(F)(F)F)cc(C(F)(F)F)c2)cc1 | 112% (inactive) |
| COc1cc(-c2nc3ccccc3o2)cc(CN2CCN(c3ccccc3)CC2)c1O | 76.3% (inactive) |
| CCN(CC)c1ccc(/C=C2\SC(=O)C(Nc3nnc(-c4cccnc4SCc4ccccc4)o3)C2=O)cc1 (stereo not given) | 2.42% (active) |
| Cn1cc(-c2csc(-c3c[nH]c4ccccc34)n2)c2cnccc21 | -20.8% (active) |
| C[N+]1(CCCCC[N+]2(C)CCCC2)CCCC1 | 117% (inactive) |
| CC1CN(C2CCCCC2)C(=O)NC1=O (stereo not given) | 108% (inactive) |
| CC(=O)Nc1nc2c(s1)CCc1c-2cn(S(=O)(=O)c2ccccc2)c1-c1ccccc1 | 61.6% (inactive) |
| Cc1cc(C)n(C(=O)c2sc(=S)n(-c3ccccc3)c2N=Nc2c(N)n[nH]c2N)n1 | 112% (inactive) |
| N/C(=N\OC(=O)CSc1nc2ccccc2s1)c1ccc(Cl)cc1 | 100% (inactive) |
| COc1cc(C(=O)n2nc(N)c3c(C)cc(C)nc32)cc(OC)c1OC | 20.3% (inactive) |
| C[N+](C)(C)c1ccc(CC2c3ccccc3-c3ccccc32)cc1 | -24.1% (active) |
| CCCCCCCCCCOC(C)=O | 110% (inactive) |
| O=S(=O)(NCCNc1nccc(-c2c(-c3ccc(F)c(O)c3)nc3sccn23)n1)c1ccccc1 | 83.2% (inactive) |
| Cc1ccc(-n2c3c(c(-c4ccccc4)c2-c2ccccc2)C2=NCCN2C=N3)cc1 | 81.8% (inactive) |
| CS(=O)(=O)Nc1cc(-c2ccc3ncc(C#N)c(NCc4ccccc4O)c3c2)cnc1Cl | -23.1% (active) |
| COc1ccc(-c2ccc3ncc4c(c3c2)n(-c2ccc(N3CCNCC3)c(C(F)(F)F)c2)c(=O)n4C)cn1 | -87% (active) |

| SMILES | growth |
| --- | --- |
| CN1CCN(Cc2ccc(NC(=O)c3cncc(C#Cc4cnc(N)c5ccc(F)cc45)c3)cc2C(F)(F)F)CC1 | -34.4% (active) |
| O=C1OC2C(I)C3CC2C1C3c1ccccc1 (stereo not given) | 91.5% (inactive) |
| COc1ccc(N(Cc2cc(OC)c(OC)c(OC)c2)C2OC(=O)c3ccccc32)cc1 (stereo not given) | 24.2% (inactive) |
| Nc1c(C(=O)c2ccccc2)sc2nc(-c3cccs3)ccc12 | 3.08% (active) |
| Cc1ccc(-c2cc(-c3cccc(Nc4ccnc5cc(Cl)ccc45)c3)nc3nc(N)[nH]c(=O)c23)cc1 | 28% (inactive) |
| c1cc2[nH]ncc2cc1-c1nc2ccc3[nH]ncc3c2c2c1CCC2 | 3.92% (active) |
| C/C=C/C1=CN2C(=O)c3cc(OC4OC(C)C(NC)C(C)(O)C4O)c(C)c(O)c3N=C[C@@H]2C1 (stereo not given in full) | -57.5% (active) |
| CCCCC(=O)c1ccc(OC)cc1 | 85.2% (inactive) |
| O=C(Oc1ccccc1)c1cc(O)c(O)c(O)c1 | 71.7% (inactive) |
| C=CCSc1nc2ccccc2cc1/C=N/O | 82% (inactive) |
| CC(C)c1cc(N=O)cc(C(C)C)c1O | 81.8% (inactive) |
| Cc1ccc(CSC2=C(Cl)CN(c3ccc(Cl)cc3)C2=O)cc1 | 83.4% (inactive) |
| COc1ccc(-c2cn[nH]c2-c2cc(OC)c(OC)c(OC)c2)cc1OCc1ccccc1 | -5.94% (active) |
| COc1ccc(C2CCCCC2=O)cc1 (stereo not given) | 109% (inactive) |
| COc1ccc(-c2nc3cc(C(=O)Nc4cc(OC)c(OC)c(OC)c4)ccc3n2C2CCCCC2)cc1 | 128% (inactive) |
| CCN(CC)c1ccc(CNc2cc(C)nc3ccc(OC)cc23)cc1 | 2.98% (active) |
| COc1ccc(-n2c(/C=C3\C(=O)Nc4ccccc43)ccc2CO)cc1 | 96.4% (inactive) |
| C=C(C)[C@@H]1CC[C@]2(C(=O)ON)CC[C@]3(C)[C@H](CC[C@@H]4[C@@]5(C)C/C(=C/c6ccc(Br)cc6)C(=O)C(C)(C)[C@@H]5CC[C@]43C)[C@@H]12 | 73.2% (inactive) |
| Nc1ccc(S(=O)(=O)Nc2ccsc2-c2nc(-c3ccccc3)no2)cc1 | 43.1% (inactive) |
| NCCCOc1cc(Cl)ccc1NC(=O)c1cc2ccccc2cc1OCCCN | -85.3% (active) |
